ChEMBL document CHEMBL3988442, “University of Dundee, Small-Polar-MMV Screening Library” (2021)
Out of some 48,000 compounds screened, about 13,000 (27%) showed an effect of 50% or more. The list shows a part of the results.

The compounds below were run on Wolbachia pipientis (assay: Anti-Wolbachia Cell-Based Screen). Settings: 5 µM.
Format: functional
Design: scale not given: in the data most compounds retested in dose-response had high values

Compound	Percent Effect [%]
O=C(Cc1cccc(F)c1)NCCNCc1cccc(O)c1	-5.303
CN(C)Cc1noc2c1CN(C(=O)c1ccncc1)CC2.O=C(O)C(F)(F)F.O=C(O)C(F)(F)F	-9.47
Cc1cc(C[S+]([O-])CC(=O)NCc2cccs2)no1 (stereo not drawn)	-0.248
CCN1CCOC(CNCc2ccccn2)C1 (stereo not drawn)	1.335
CN(C)C(=O)COCC1CN(Cc2ccoc2)Cc2ncn(C)c21.O=C(O)C(F)(F)F.O=C(O)C(F)(F)F (stereo not drawn)	111.6
Cc1nc(CN(C)C2CCN(CC3CCC3)C2)no1 (stereo not drawn)	98.61
Cc1ccc2[nH]nc(C(=O)NCC3CCN(Cc4c[nH]cn4)C3)c2c1 (stereo not drawn)	-10.2
NC(=O)c1ccc(N2CCCCC2)c(NC(=O)c2cc(Br)ccc2F)c1	10.52
Cc1cccc(CN2CCCC3(CCN(C4CCSCC4)C3)C2=O)c1 (stereo not drawn)	-3.098
CN(CC(=O)NC(C)(C)C)Cc1cccc2c1OCCO2	-43.12
O=C(CN1CCCCC1C1OCCO1)Nc1ccc(F)c(F)c1 (stereo not drawn)	-7.301
Cc1ccc(CN2CCOC3(COCCN(Cc4ccncc4)C3)C2)o1.O=C(O)C(F)(F)F.O=C(O)C(F)(F)F.O=C(O)C(F)(F)F (stereo not drawn)	-16.88
CC(C)c1nccn1-c1nccnc1C1CCCN1Cc1ccccc1 (stereo not drawn)	124.1
Cc1oncc1C(=O)N1CCC2(CC1)CC(N1CCOCC1)C2.O=C(O)C(F)(F)F	99.49
CCNC(=O)C1CCN(Cc2ccc(C(=O)Nc3cnns3)cc2)C1 (stereo not drawn)	106
CSc1[nH]c(=O)c(C(=O)N2CCCC2c2cccs2)cc1C#N (stereo not drawn)	109.4
CCS(=O)(=O)N1CCCC2(COCCN(c3cnccn3)C2)C1.O=C(O)C(F)(F)F (stereo not drawn)	-1.156
Cn1cc(C(=O)Nc2ccc3c(c2)CN(C(=O)c2ccco2)CC3)nn1	12.57
CNC(=O)[C@@H]1CC[C@@H]2[C@@H](CCN2Cc2ccccc2F)O1.O=C(O)C(F)(F)F	-4.389
Cc1ccccc1-c1cncc(C2CCN(Cc3ccccn3)CC2)n1	93.34
CN(C)c1nccc(CNS(=O)(=O)c2cc(Cl)cc(Cl)c2)n1	-1.753

Compound	Percent Effect [%]
CCn1ccnc1C1CCN(C(=O)C(O)c2ccc(OC)cc2)CC1 (stereo not drawn)	13.84
O=C(N1CCCC(n2cncn2)C1)C1(c2cccc(F)c2)CCC1 (stereo not drawn)	131.6
CS(=O)(=O)N1CC[C@H]2OCC[C@@]2(C(=O)NCCc2ccccn2)C1.O=C(O)C(F)(F)F	88.95
COc1ccccc1CC(=O)NS(=O)(=O)c1ccc(C#N)cc1	90.41
CCc1cnc2c(c1Nc1ccc(OC)cc1)c(=O)n(C)c(=O)n2C	-2.304
O=C(C1CC1)N1C[C@H]2CCCN(S(=O)(=O)c3ccc4c(c3)CCC4)[C@H]2C1	109.7
CCC(CC)NC(=O)NCc1ccnc(-n2ccnc2C)c1	-7.702
Cn1cc(Br)c(=O)c(NS(=O)(=O)c2ccc(F)cc2)c1	-3.18
Cn1ccnc1C(=O)N1CCC2(CCN2Cc2ccc(F)cc2)C1.O=C(O)C(F)(F)F (stereo not drawn)	107.3
O=C(c1cncc(N2CCCC3(CCNCC3)CC2)n1)N1CCCCC1	3.422
CCn1cc2c(n1)CN(S(=O)(=O)Cc1ccccc1)CC2COC (stereo not drawn)	10.82
CN(CCn1cccn1)c1cc(C(F)(F)F)nc(-c2cccnc2)n1	-9
Cc1cc(CN2CCc3nn(C)c(=O)cc3C2)on1	13.66
Cn1cc(Cl)cc1C(=O)N1CCC2(CCCN(CC3CCC3)C2=O)C1 (stereo not drawn)	-14.89
Cc1n[nH]c(C)c1CN1CC[C@@H]2[C@@H](CCC(=O)N2CCc2c[nH]cn2)C1	-6.371
O=C(c1cc(-c2ccco2)nc2c(Cl)cccc12)N1CC[C@H]2CNC[C@H]21	-4.812
CC(C)(C)n1ncc2c1CCCC2NCc1cccc2c1OCO2 (stereo not drawn)	3.56
Cc1nn(C)c(C)c1CN(Cc1cccn1-c1ccccn1)C(C)C	-9.247
CCN(C)c1ncnc2c1CCN(Cc1nccs1)CC2.O=C(O)C(F)(F)F.O=C(O)C(F)(F)F	-6.805
CN1CCN(Cc2cn3c(n2)CN(C(=O)c2cccn2C)CC3)CC1.O=C(O)C(F)(F)F.O=C(O)C(F)(F)F	2.395
Cc1ccc(OCCC(=O)N2CCCC(n3nc(C)nc3C)C2)cc1 (stereo not drawn)	93.22

Compound	Percent Effect [%]
O=C(Nc1ccc2c(c1)OCCO2)N1CCCN(Cc2cccs2)CC1	-12.77
COCC[C@]1(O)CCN(C(=O)c2cnn(C)c2)C[C@H]1C	-13.07
COc1ccc(CNc2ncc(-c3cc(C)no3)c(C(C)C)n2)cc1	97.64
Cc1ccc2nc(CN3CCC(O)(Cn4ccnc4)CC3)cc(O)c2c1	-4.196
Cl.Cl.c1ccc(-c2cnc3n2CCNC32CCNCC2)cc1	-2.159
CN(C)CCN1CCOCC2(CCCN(C(=O)c3cccc(O)c3)C2)C1 (stereo not drawn)	-3.261
N#Cc1ccc(S(=O)(=O)Nc2cnn(C3CCOCC3)c2)cc1	136.3
C[C@@H]1CN(C2CCN(c3ccccc3F)CC2)C[C@]1(C)O	-10.13
COCc1nc(-c2ccc(S(=O)(=O)N3CCCC3)cc2)cs1	-8.912
CC(C)CC(=O)N1CC(=O)N(Cc2ccco2)CC(O)C1 (stereo not drawn)	81.13
Cc1noc(C)c1CS(=O)(=O)CC(=O)NCCc1cccs1	0.1957
Cc1csc(C(=O)NCCn2nc(-n3cncn3)ccc2=O)c1	104.4
CCSCCC(C)NC(=O)Nc1cccn(C)c1=O (stereo not drawn)	-9.489
CN(Cc1ccc(Cl)s1)C(=O)c1cccc(OCC(N)=O)c1	-4.963
C1CC(CN2CCCCC2C2OCCO2)C1 (stereo not drawn)	19.65
CO[C@H]1CC[C@H]2[C@H]1OCCN2C(=O)CCOc1ccccc1	104.1
COCC1CC2(CCN(c3cccc(C)n3)CC2)CN1c1ncccn1.O=C(O)C(F)(F)F (stereo not drawn)	95.56
CC(C)NC(=O)NCCn1cnc(C2CCCC2)cc1=O	-0.7993
COc1ccccc1-c1cc(C(F)(F)F)c2c(C)nn(CC(=O)O)c2n1	-3.37
Cc1ccc(CN2CCC(c3nnc(CN4CCCCC4)n3C)CC2)o1	-6.981
CC(C)c1nc2c(n1C)CCN(CC(=O)Nc1nccs1)C2	-1.818
